Experimental data: PubChem BioAssay AID1745845 (National Center for Advancing Translational Sciences (NCATS), 2022)
Hit rate of the full screen: of about 360,000 compounds, about 2,600 (0.72%) were called active. About 5% were inconclusive and are not listed. Calls follow the shape of the dose curve; as a rule, active = well fitted inhibition curve with a large enough effect; inconclusive = small, poorly fitted or top-dose-only effect; inactive = no such curve, though single readings can be large or run the other way. Shown is part of a subset that was picked to be rich in actives.

Assay: Primary qHTS for Inhibitors of ATXN expression; also: nearly all actives have a fitted effect of over 55% in size
Details: HEK-293 ATXN2-luciferase reporter, luminescence, 24 h; series mostly up to 57 µM
Method in brief: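 ATXN2-luciferase reporter cells (luciferase flanked by upstream and downstream ATXN2 gene portions) were treated 24 h at 37 °C with compounds at up to 57 uM. SteadyGlo luminescence gave expression; GF-AFC fluorescence gave viability.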
% is scaled to controls: 0 for no effect and ±100 for the full control effect; potency is read from the fitted curve at half-maximal effect.

Potency, inactive:
COCCCN1CCC(NC(=O)c2cc(Cl)c(N)c3c2OCC3)CC1
COc1ccc(NC(=O)Cn2c(=O)cc(C)c3c(C)nn(-c4cccc(Cl)c4C)c32)cc1OC
CCOC(=O)c1cccc(NC(=O)c2cc(CN3CCCC3)on2)c1
COc1cc(C(CCN2CCN(c3ccccc3)CC2)c2c(OC)cc(OC)c3ccc(=O)oc23)cc(OC)c1OC (configuration not stated)
CCCNC(=O)CCC(=O)N1Cc2ccccc2Oc2ncccc21
CN(C)S(=O)(=O)c1ccc(Oc2ccc(S(=O)(=O)N(C)C)cc2)cc1
Cc1ccc2nc(-c3ccco3)c(Cc3cccc(Cl)c3)n2c1
CCOC(=O)C1CCN(c2csc3ccc(C)cc3c2=O)CC1
COc1ccc(OC)c(-c2nc(C(N)=O)c3c(n2)n(-c2ccc4c(c2)OCO4)c(=O)n3C)c1
Cc1cc(NC(=O)/C=C/C(=O)N(CC(=O)NC2CCCC2)c2ccc(F)cc2)no1
Cc1cc(C)n(-c2c(F)c(F)c(COC(=O)c3ccccc3)c(F)c2F)n1
Cc1cc(C)cc(NC(=O)Cn2c(=O)c3ccccc3n3nncc23)c1
O=C(NNc1c2ccccc2nc2ccccc12)c1cc2ccccc2cc1O
COc1ccccc1OCCCn1c(-c2ccc(Cl)cc2)nc2ccccc2c1=O
CC1=CC(C)(C)Nc2ccc(OC(=O)C(Cc3ccccc3)N3C(=O)C4CCCCC4C3=O)cc21 (configuration not stated)
CC1(C(=O)NCc2cccc3ccccc23)CCN1Cc1ccc(-c2ccccc2)o1 (configuration not stated)
Cc1ccccc1CSc1nc(-c2ccccc2)nc2c1Cc1c(CO)cnc(C)c1O2
CC(C)(C)c1cc(C(=O)O)c(NC(=O)Nc2ccc3[nH]ncc3c2)s1
COc1ccc(C(O)c2nc(-c3ccc(OC)nc3)cs2)cc1 (configuration not stated)
CCOCCCNC(=O)c1cn(CC)c2ccc(S(=O)(=O)N3CCc4ccccc4C3)cc2c1=O
CCCCCn1c(=O)[nH]c2cc(C(=O)NCCN(C)CCCC)ccc2c1=O
NC(=O)C1(Nc2ccccc2Cl)CCCC1
Cc1cc(Br)ccc1NC(=O)Cn1cnc2sc(C)c(S(=O)(=O)N3CCN(C)CC3)c2c1=O
COc1cc(Cl)cn2c(-c3cccc(NC4CNC4)n3)cnc12
CCC(=O)N1CCc2cc(S(=O)(=O)NCCC(=O)Nc3cccc(C)c3C)ccc21
CC(=O)N(CN1C(=O)C2CC=CCC2C1=O)c1cccc(Cl)c1 (configuration not stated)
COc1ccc(-c2nc3ccccc3o2)cc1NC(=O)c1cc([N+](=O)[O-])ccc1N1CCOCC1
CC=C(C(=CC)c1ccc(O)cc1)c1ccc(O)cc1
COc1cccc(-c2cccc(NC(=O)C3CCN(C4CCC4)CC3)c2)c1
Cc1cc(N/C=C\C(=O)c2ccc(Cl)c(Cl)c2)no1
COc1ccc(-c2ccc(CN3C(CC(C)C)C(=O)N(Cc4cn(CC5CCCCC5)nn4)CCS3(=O)=O)cc2)cc1 (configuration not stated)
N#Cc1ccccc1NC(=O)COc1c(Br)cc(Br)c2cccnc12
Cc1cc(C)cc(NS(=O)(=O)c2cc3c(cc2C)NC(=O)CO3)c1
Cc1ccc(NS(=O)(=O)c2cc3c(cc2Br)NC(=O)CO3)cc1C
COC(=O)c1sc(NC(=S)NC(=O)c2ccc(C)cc2)nc1C
Cc1ccccc1Cn1nc(C)c(NC(=O)c2cc(-c3ccc(F)cc3)on2)c1C
Cc1ccc(CN2CCCn3nc(C(=O)NCc4ccccc4Cl)cc3C2=O)cc1
C=CCC[C@@H](CCCCC)OC(=O)/C=C/[C@@H](O)[C@H](O)C[C@H](O)CC=C
COc1ccc(-c2noc(CSc3nnc(-c4ccccc4)n3-c3ccc(F)cc3)n2)c(OC)c1
Cc1ccc(NC(=O)c2cccc(S(=O)(=O)N3CCCc4ccccc43)c2)nc1
Cc1ccc(OCCn2c(CNc3ccccc3C)nc3ccccc32)cc1
C[C@]12CCC3=C4CCC(=O)C=C4CC[C@@H]3[C@H]1CC[C@@]2(O)CC#N
CCN(CCCNC(=O)CSc1cc(=O)n(C)c2cc(Cl)ccc12)c1cccc(C)c1
Cc1ccccc1NC(=O)Cn1c(=O)n(Cc2ccco2)c(=O)c2ccc(C(=O)NC3CCCC3)cc21
Cc1nnc(C(=O)NC(C)(C)c2nc(C(=O)NCc3ccc(F)cc3)c(O)c(=O)n2C)o1
COc1ccc(Cc2nc3ccc(C(=O)NCc4ccccc4Cl)cc3o2)cc1
COc1cccc2[nH]c(C(=O)NCCc3ccccc3)cc12
O=C(NCC12CC3CC(CC(C3)C1)C2)c1cc2nc(-c3ccccc3)cc(C(F)(F)F)n2n1
CCC(CC)C(=O)N1CCc2cc(OC)c(OC)cc2C1COc1ccc(F)cc1 (configuration not stated)
Cc1cc2c(cc1C)C(c1cccc(OC(C)C)c1)CC(=O)N2 (configuration not stated)
CCC(=O)Nc1nnc(S(=O)(=O)N2CCCc3ccccc32)s1
CCCCN1C(=O)C(C)=C(C)C1OCCc1ccc(OC)c(OC)c1 (configuration not stated)
Cc1nnc(N2CCCC(C(=O)NCCN(C)C)C2)c2nn(-c3ccccc3)c(C)c12 (configuration not stated)
CCCCC(O)(CCCC)C(=O)NN(C(=O)CCl)c1ccccc1
Cc1nc(Nc2ccccc2C)c2cnn(C)c2n1
COC(=O)c1cc(OC)ccc1-c1ccc(OC)cc1
Cc1cc(Nc2cccc(C(F)(F)F)c2)nc2ccc(NC(=O)c3ccc(=O)[nH]c3)cc12
COc1ccccc1CNC(=O)C(=O)NCC(c1cccs1)S(=O)(=O)c1cccs1 (configuration not stated)
CN(Cc1ccccc1)C(=O)c1cccc(C(=O)N(C)Cc2ccccc2)c1
Cc1ccc(-n2c(SCC(=O)Nc3cccc(F)c3)nc3c(oc4ccccc43)c2=O)cc1C
Cc1cccc(C(C)C)c1NC(=O)C(NS(=O)(=O)c1cccc2nsnc12)c1ccccc1 (configuration not stated)
Cc1ccc(S(=O)(=O)N2CCC(C(=O)Nc3cc(C)ccc3C)CC2)cc1
O=C(O)c1cc([N+](=O)[O-])c(Nc2cccc3ccccc23)c([N+](=O)[O-])c1
O=C(Nc1cccc2cccnc12)c1cccc2c(Br)cccc12
COC(=O)/C=C(/C)N
CCOC(=O)c1ccc(NC(=O)CC2C(=O)N(c3ccccc3)C(=O)N2Cc2cccs2)cc1 (configuration not stated)
CC1(C)[C@H](O[C@H]2O[C@H](C(=O)O)[C@@H](O)[C@H](O)[C@H]2O[C@@H]2O[C@H](C(=O)O)[C@@H](O)[C@H](O)[C@H]2O)CC[C@@]2(C)[C@H]1CC[C@]1(C)[C@H]2C(=O)C=C2[C@H]3C[C@@](C)(C(=O)O)CC[C@]3(C)CC[C@]21C
Cc1onc(C(=O)NCc2ccc(F)cc2)c1[N+](=O)[O-]
COc1ccc(/C=C2\SC(=O)N(CCC(=O)NCCCn3ccnc3)C2=O)cc1
Cc1ccc(CNC(=O)CCc2c(C)nc3c(c(C)nn3-c3ccccc3)c2C)cc1
Cc1cc(C(C)(C)C)cc(C)c1N

Potency, active:
CC(=O)Nc1ccc(Nc2c3ccccc3nc3ccccc23)cc1 2.51 µM
CC(C)OC(=O)c1ccc(NCc2cc(O)ccc2O)cc1Cl 17.8 µM
C=CCn1c(C)cc(C(=O)CN2C(=O)c3ccccc3C2=O)c1C 7.08 µM
Cc1nnc(N/N=C/c2ccccn2)[nH]c1=O 2 µM
Cc1cc(NC(=O)/C=C/C(=O)N(c2ccccc2C)C(C(=O)NC2CCCC2)c2ccc(F)cc2)no1 (configuration not stated) 10 µM
CCc1nc2c(OCc3ccc(Cl)cc3Cl)cccn2c1N(C)C(=O)C(C)C 28.2 µM
c1c2c(cc3sc(N4CCCCC4)nc13)OCCO2 7.94 µM
CCN(CC)CCC(c1ccc2c(c1)OCO2)c1c(OC)cc(OC)c2c(-c3ccccc3)cc(=O)oc12 (configuration not stated) 31.6 µM
CCc1ccc2c(c1)NC(=O)C2(C)Cc1ccc(OC(F)(F)F)cc1 (configuration not stated) 25.1 µM
CC(C)(C)CC(C)(C)NCC(O)COCCOc1ccc(Br)cc1 (configuration not stated) 22.4 µM
O=C(NC(Nc1nc2ccc([N+](=O)[O-])cc2s1)(C(F)(F)F)C(F)(F)F)c1ccccc1 0.891 µM
S=C(NCCCc1cnc[nH]1)NCCCN(Cc1ccc(Cl)c(Cl)c1)c1ccc(Br)cn1 15.8 µM
Cc1ccc(C(=O)Nc2cccc(C(F)(F)F)c2)cc1Nc1nc(-c2cccnc2)nc2c1cnn2C 24.3 µM
CCCC(O)(CCC)C(=O)NN(C(=O)CCl)c1cccc(C)c1 21.2 µM
COc1ccc2c(c1)c(=Cc1ccc(N(C)C)cc1)c1cc(-c3ccccc3)[n+](C)n12 8.91 µM

Activity change, negative = inhibition, inactive:
CCOC(=O)/C(=N\Nc1ccccc1[N+](=O)[O-])c1csc(Nc2ccccc2)n1 -8.65% [at 11.3 µM]
